Where “and” joins values, the source holds several entries; their conditions need not be identical. Equal entries are not always repeated. The campaign covered roughly 16,000 compounds. About 4,000 (25%) were called active. Roughly 26% stayed inconclusive and do not appear here. Calls come from the whole dose curve; as a rule, active = well fitted curve in the direction sought with a large enough effect; inconclusive = small, poorly fitted or top-dose-only effect, or effect the other way; inactive = no such curve, though single readings can be large or run the other way. A selection follows. More than one record can exist for a structure, and the calls need not agree.

In general, AC50 refers to the midpoint of the concentration-response curve, whichever way the signal moves.
% is set by controls: 0 for no effect and ±100 for the full control effect.

The test deals with Cytochrome P450 2C9 (Homo sapiens) (UniProt P11712). Kind of test: Cytochrome panel assay with activity outcomes. The settings on record: recombinant CYP, pro-luciferin dealkylation, luminescence, p450-cyp2c9; series mostly up to 57.1 µM. The procedure: The P450 gene superfamily is involved in the metabolism and clearance of xenobiotics. This assay used various human CYP P450 isozymes to measure the dealkylation of various pro-luciferin substrates to luciferin. The luciferin is then measured by luminescence after the addition of a luciferase detection reagent. Pro-luciferin substrate concentration in the assay was equal to its KM for its CYP P450 isozyme. Inhibitors and some substrates limit the production of luciferin, and decrease measured luminescence.
Cytochrome P450 2C9 (Homo sapiens), sequence (P11712 whole entry, looked up): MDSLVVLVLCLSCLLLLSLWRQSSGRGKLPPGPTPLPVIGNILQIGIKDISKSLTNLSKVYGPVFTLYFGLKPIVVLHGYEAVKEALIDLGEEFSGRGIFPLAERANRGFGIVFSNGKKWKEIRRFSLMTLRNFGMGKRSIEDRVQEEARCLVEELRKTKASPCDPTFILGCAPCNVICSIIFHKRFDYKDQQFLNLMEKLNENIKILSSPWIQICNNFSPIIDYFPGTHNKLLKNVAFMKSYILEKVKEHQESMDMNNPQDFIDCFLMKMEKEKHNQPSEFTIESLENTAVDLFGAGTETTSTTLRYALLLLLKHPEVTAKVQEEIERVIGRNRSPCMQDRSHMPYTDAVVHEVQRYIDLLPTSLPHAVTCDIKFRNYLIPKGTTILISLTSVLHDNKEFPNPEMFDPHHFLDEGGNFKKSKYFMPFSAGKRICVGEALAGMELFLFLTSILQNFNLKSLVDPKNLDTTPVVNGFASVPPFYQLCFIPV
NCGC Assay Protocol Summary:
1, Reagent, 2 uL, Isozyme and Pro-Luciferin
2, Library compounds, 23 nl, 40 uM to 0.24 nM dilution series
3, Controls, 23 nl, Isozyme specific inhibitor
4, Reagent, 2 uL, NADPH regeneration solution
5, Incubation time, 60 min, Isozyme specific temperature
6, Reagent, 4ul, Detection reagent
7, Incubation time, 20 min, Isozyme specific temperature
8, Detection, 1 sec, ViewLux luminescent read
The luciferase-based P450-GloTM Screening Systems were obtained from Promega (Madison, WI) for CYP 1A2 (V9770), CYP 2C9 (V9790), CYP2 C19 (V9880), CYP 2D6 (V9890), and CYP 3A4 Luciferin-PPXE (V9910) and were adapted for 1,536-well microplates and an automated protocol. The control compounds furafylline for 1A2 (F124), sulfaphenazole for CYP 2C9 (S0758), ketoconazole for CYP 2C19 (K1003), quinidine for 2D6 (Q3625), and ketoconazole for 3A4 (K1003) were purchased from Sigma Aldrich (St. Louis, MO). Recombinant P450 enzymes were obtained from baculovirus constructs expressed in insect cells (BD/Gentest).
Medium-binding white solid Kalypsys plates used. Mixtures kept on ice. 1A2: 10 nM 1A2, 100 uM Luc-ME, 100 mM KPO4; 2C9: 10 nM 2C9, 100 uM Luc-H, 25 mM KPO4; 2C19: 5 nM 2C19, 10 uM Luc-H EGE, 50 mM KPO4; 2D6: 5 nM 2D6, 30 uM Luc-ME EGE, 100 mM KPO4; 3A4: 10 nM, 25 uM Luc-PPXE. All amounts are reflected in their final concentration, working concentration is 2x.
NADPH regeneration solution: 1.3 mM NADP+, 3.3 mM glucose-6-phosphate, 3.3 mM MgCl2, 0.4 U/mL glucose-6-phosphate dehydrogenase for all isozymes, 200 mM KPO4 for 3A4. Mixture prepared at RT but kept on ice during automated run.
RT incubation in auxilliary plate hotel for 1A2, 2D6, and 3A4; 37C for 2C9 and 2C19.
Keywords: P450, CYP1A2, CYP2C19, CYP2C9, CYP2D6, CYP3A4, Luciferase, MLSMR, MLSCN, NIH Roadmap, qHTS, NCGC
For the compound `CN1C2CCC1CC(OC(=O)c1ccc(Cl)cc1)C2` (stereo not drawn), the activity, negative = inhibition entry is “inactive”.

With `Clc1cccc(N2CCNCC2)c1`, the activity, negative = inhibition result was “inactive”.

On to `CN1CCN(c2ncc3ncc(=O)n(C)c3n2)CC1`, for which the activity, negative = inhibition entry was “inactive”.

As for `C=C(C)[C@H]1CC[C@]2(CO)CC[C@]3(C)[C@@H](CC[C@H]4[C@@]5(C)CC[C@@H](O)C(C)(C)[C@@H]5CC[C@@]43C)[C@H]12`, the activity, negative = inhibition entry was “inactive”.

Consider `CCOCCN1CCC(OC(C)=O)C(C)C1` (stereo not drawn), for which the activity, negative = inhibition entry is “inactive”.

As to `C[C@]12CC[C@H](O)C[C@@H]1CC[C@H]1[C@H]2CC[C@]2(C)C(=O)CC[C@@H]12`, the activity, negative = inhibition entry is “inactive”.

`O=C1NC(=O)N(CCNc2ncc(C(F)(F)F)cc2Cl)C(=O)C1/C=N/OCc1c(F)cccc1Cl` (stereo not drawn): the AC50 is 794 nM (active).

As to `CC(C)(C)NC[C@H](O)c1cc(Cl)c(N)c(Cl)c1`, the activity, negative = inhibition entry is “inactive”.

Regarding `CCN1C[C@@]2(COC)CC[C@H](O)[C@@]34[C@@H]2C[C@@H]([C@@H]13)[C@]1(O)C[C@@H](OC)C2C[C@H]4[C@H]1[C@H]2OC(C)=O`, the activity, negative = inhibition result was “inactive”.

Consider `COc1ccc(C2SCC(=O)Nc3c2c(C)nn3-c2ccccc2)cc1OC` (stereo not drawn), for which the AC50 is 10000 nM (active).

Regarding `OC(c1ccccc1)(c1ccccc1)C1CCCN1` (stereo not drawn), the activity, negative = inhibition entry was “inactive”.

Regarding `Cc1cc(OCc2ccc([N+](=O)[O-])cc2)c2c3c(c(=O)oc2c1)CCCC3`, the half-maximal activity concentration (AC50) was 141 nM (active).

Regarding `CC(C)CN1CCC2(CC1)CCN(C(=O)Oc1ccccc1)CC2`, the activity, negative = inhibition entry is “inactive”.

As to `C[C@]12CC[C@H](O)C[C@@H]1CC[C@H]1[C@H]2CC[C@]2(C)[C@H](C(=O)CO)CC[C@@H]12`, the AC50 is 25100 nM (active).

On to `C[C@@H](C(=O)OC1C[C@H]2CC[C@@H](C1)N2C)c1ccc(Br)cc1` (stereo partly drawn), for which the activity, negative = inhibition entry was “inactive”.

Consider `C/C=C(\C)C(=O)O[C@@H]1C(C)=C2[C@H]([C@@H]1OC(=O)CCCCCCC)[C@@](C)(OC(C)=O)C[C@@H](OC(=O)CCC)[C@@]1(O)[C@H]2OC(=O)[C@]1(C)O`, for which the half-maximal activity concentration (AC50) is 31600 nM (active).

Take `Oc1ccc2c3c1O[C@H]1c4oc5ccccc5c4C[C@]4(O)[C@H](C2)N(CC2CC2)CC[C@@]314`: the activity, negative = inhibition result was “inactive”.

Turning to `C[C@]12N[C@@H](Cc3ccccc31)c1ccccc12`, the activity, negative = inhibition entry was “inactive”.

`COc1ccccc1CC1C(=O)C2CCN1CC2` (stereo not drawn): the activity, negative = inhibition entry is “inactive”.

In the case of `Cc1o[nH]c(=O)c1C[C@H](N)C(=O)O`, the AC50 entry was “inactive and 10 µM (active)”.

For the compound `C=CCN1C[C@H](C)N([C@H](c2ccc(C(=O)N(CC)CC)cc2)c2cccc(OC)c2)C[C@H]1C`, the activity, negative = inhibition result is “inactive”.

Consider `C[C@@]12CC[C@H]3[C@@H](CCC4=CC(=O)CC[C@]43C)[C@H]1CC[C@H]2C(=O)CO`, for which the activity, negative = inhibition result was “inactive”.

For `C[C@H]1CN(C2CCC(C#N)(c3ccc(F)cc3)CC2)CC[C@@]1(C(=O)O)c1ccccc1` (stereo partly drawn), the activity, negative = inhibition result is “inactive”.

Turning to `CN1CCN(c2ccc3ccccc3n2)CC1`, the activity, negative = inhibition entry was “inactive”.

Turning to `C[C@]1(C(=O)O)[C@@H]2CC[C@@H](O2)[C@@]1(C)C(=O)O`, the activity, negative = inhibition result is “inactive”.

With `Cc1o[nH]c(=O)c1C[C@@H](N)C(=O)O`, the activity, negative = inhibition result was “inactive”.

For the compound `S=P(C1CCCCC1)(C1CCCCC1)[C@H](c1cccnc1)N1CCCC1`, the activity, negative = inhibition is -6.57% [at 11.4 µM] (inactive).

With `C[N+]1(C)C2CC[C@H]1CC(OC(=O)[C@@H](CO)c1ccccc1)C2` (stereo partly drawn), the activity, negative = inhibition is 8.36% [at 11.4 µM] (inactive).

As for `c1ccc2sc(C3(N4CCCCC4)CCCCC3)cc2c1`, the activity, negative = inhibition entry was “inactive”.

Regarding `COC(=O)[C@@H]1[C@@H]2C[C@H]3c4[nH]c5cc(OC)ccc5c4CCN3C[C@@H]2C[C@H](OC(=O)/C=C\c2cc(OC)c(OC)c(OC)c2)[C@H]1OC`, the activity, negative = inhibition was -29.1% [at 25.6 µM] (inactive).

Take `N#Cc1ccc(CN2CC[C@@]3(CCCN(C(=O)Oc4ccccc4)C3)C2)cc1`: the activity, negative = inhibition result was “inactive”.

For `COc1cc(-c2ccc(=O)[nH]n2)ccc1OC(F)F`, the activity, negative = inhibition result is “inactive”.

On to `O=P(O)(O)CCP(=O)(O)O`, for which the activity, negative = inhibition is -4.93% [at 11.4 µM] (inactive).

In the case of `COc1ccccc1CN1CC[C@@]2(CCCN(C(=O)Oc3ccccc3)C2)C1`, the activity, negative = inhibition result was “inactive”.

In the case of `O=C(Cc1ccc(Cl)c(Cl)c1)N1CCCC[C@H]1CN1CCCC1`, the activity, negative = inhibition result was “inactive”.

For `O=C1C=C2C=C[C@H]3C[C@@]2(O1)[C@H]1CCCCN31`, the activity, negative = inhibition result was “inactive”.

On to `O=[As](O)(O)c1ccc2nc3cc([As](=O)(O)O)ccc3nc2c1`, for which the activity, negative = inhibition was 1.65% [at 11.4 µM] (inactive).

As to `COc1cc2cc(c1Cl)N(C)C(=O)C[C@H](OC(=O)C(C)C)[C@]1(C)O[C@@H]1[C@@H](C)[C@H]1C[C@](O)(NC(=O)O1)[C@@H](OC)/C=C\C=C(\C)C2`, the activity, negative = inhibition is 8.76% [at 11.4 µM] (inactive).

In the case of `CC[C@@]1(O)C(=O)OCc2c1cc1n(c2=O)Cc2cc3ccccc3nc2-1`, the activity, negative = inhibition entry is “inactive”.

Consider `C[C@@H]1O[C@H](O[C@@H]2CC[C@@]3(C=O)[C@H]4CC[C@@]5(C)[C@@H](C6=CC(=O)OC6)CC[C@@]5(O)[C@@H]4CC[C@]3(O)C2)C[C@H](O)[C@@H]1O`, for which the activity, negative = inhibition entry was “inactive”.

As for `CNC(C)(C)Cc1ccccc1`, the activity, negative = inhibition result is “inactive”.

As for `CNC(=O)OCC[N+](C)(C)C`, the activity, negative = inhibition entry is “inactive”.

`CCCCN1C(=O)C(C2c3ccccc3C(=O)N2Cc2ccccc2)C(=O)NC1=S` (stereo not drawn): the concentration at half-maximal activity (AC50) was 2000 nM (active).

Values taken from PubChem BioAssay AID1851 (National Center for Advancing Translational Sciences (NCATS), 2009).
